Consider 98 compounds from PubChem BioAssay AID648 (SRMLSC, 2007).

About 920 (1.1%) of roughly 86,000 compounds were called active. The full list was thinned out, with actives kept by preference. A number with no mark means an inactive call.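 How the source made its calls: active means viability at or below 30%; inactive means viability above 30%.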

The assay in a line: endothelial cell growth inhibition – HUVEC, 384-well, primary screen (AID 648).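 Further: 100% = median luminescence of DMSO-only cell control wells on each plate.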 The settings on record: HUVEC proliferation, CellTiter-Glo luminescence, 72 h; hits give low values; screened at 10 µM (by protocol).
As for `Cc1ccc(/C=N/NC(=O)C2=NNC(c3ccccc3)(c3ccccc3)C2)c(O)c1`, the viability is 25.4% (active).
The result for `COc1cc(C(=O)OC(C)C(=O)NCC2CCCCC2)cc(NC(=O)c2ccco2)c1OC` (stereo not drawn) reads 100%; that for `COc1cc(/C=C(\C#N)c2nc3c(s2)CC(C)CC3)ccc1O` (stereo not drawn), 83.7%.
The result for `Cc1nc2nc(COc3ccccc3)[nH]n2c(=O)c1C` reads 88.1%.
In the case of `O=C(c1cccc(C(=O)N2CCN(c3ccc(F)cc3)CC2)c1)N1CCN(c2ccc(F)cc2)CC1`, the viability was 92.2%.
The result for `CCOC(=O)c1nnn(-c2nonc2-n2cccc2)c1CN1CCOCC1` reads 100%.
Consider `COc1nc(NC2CCCCC2)nc(N2CCCCCC2)n1`, for which the viability is 77.8%.
Consider `O=C(O)[C@@H]1CCCN1c1ncnc2sc3c(c12)CCC3`, for which the viability is 99%.
In the case of `CCCC1(C(=O)OCC)NC(c2ccc(N(C)C)cc2)C2C(=O)N(c3ccc4c(c3)OCCO4)C(=O)C21` (stereo not drawn) it was 104%.
Take `CCN(CC)C(=O)CSc1nnc(-c2cccc(OC)c2)o1`: the viability was 104%.
Turning to `Cc1nc(Nc2ccc3c(c2)OCCO3)c2nnn(Cc3ccccc3Cl)c2n1`, the viability was 29.5% (active).
The result for `COc1cccc2c1OCC1COc3c(c(=O)n(C)c(=O)n3C)C21` (stereo not drawn) reads 104%.
The result for `CC(C)n1c(C(O)c2ccccc2)nc2ccccc21` (stereo not drawn) reads 99.3%.
The result for `O=C(CCN1c2ccccc2Sc2ccccc21)Nc1ccccc1` reads 84.5%.
Consider `CCN(CC)CCCNC(=O)CCc1ccccc1`, for which the viability was 103%.
In the case of `COC(=O)c1c(C)c(C)nc(N)c1C#N`, the viability is 104%.
For the compound `COC(=O)c1ccccc1Oc1c(F)c(F)nc(N2CCOCC2)c1F`, the viability is 95.4%.
In the case of `CCOC(=O)c1cnc(SCC(=O)Nc2cccc(OC)c2)nc1N` it was 93.3%; in that of `CCNS(=O)(=O)c1ccc(NC(=O)Nc2cccc(C(F)(F)F)c2)cc1`, 29.7% (active).
With `Cc1cc(=O)oc2cc(OCC3CC(c4ccccc4Cl)=NO3)ccc12` (stereo not drawn), the viability is 44.4%.
As to `Cc1ccccc1N1CCN(CCCOc2ccc3c(C)cc(=O)oc3c2)CC1`, the viability was 25.2% (active).
In the case of `CCCc1nc(NCc2ccc3c(c2)OCO3)c2nnn(Cc3ccccc3Cl)c2n1` it was 73.6%; in that of `Cc1noc(/C=C/c2ccco2)c1S(=O)(=O)N1CCC(C(=O)N2CCc3ccccc32)CC1`, 93.3%; in that of `Cc1cc(C)cc(NC(=O)c2cccc(NC(=O)C3C4CC5OC(=O)C3C5C4)c2)c1` (stereo not drawn), 92.7%.
The result for `CC(=O)c1cccc(NC(=O)Nc2ccc(C)cc2)c1` reads 90%; that for `COc1ccc(Nc2ncc(C(=O)N3CCN(c4ccccc4OC)CC3)c3ccccc23)cc1`, 62.2%.
`O=C(NCC1CCCO1)c1ccc2ccccc2n1` (stereo not drawn): the viability was 89.6%.
The result for `O=C(Nc1ccc2oc(-c3ccc4ccccc4c3)nc2c1)c1cccs1` reads 22% (active); that for `CC(C)(C)c1cc(=O)n2c(nc3ccccc32)[nH]1`, 103%.
In the case of `CCNC(=O)NC(=O)C(C)OC(=O)c1cc(S(=O)(=O)N2CCCCCC2)ccc1OC` (stereo not drawn) it was 79.6%; in that of `C=C(C)CSc1nnc(-c2ccc(C)cc2)n1N`, 93.8%.
For the compound `C=CCn1c(N)c(S(=O)(=O)c2cccs2)c2nc3ccccc3nc21`, the viability is 107%.
The result for `CC1=C/C(=N\OS(=O)(=O)c2ccccc2)C=CC1=O` reads 1.29% (active); that for `Cc1ccc(C(CC(=O)O)Nc2nc(N3CCCCC3)nc(N3CCCCC3)n2)cc1` (stereo not drawn), 99.9%.
As to `CC(C)CCNc1nc(N2CCCC2)c2c(c1C#N)CCN(C)C2`, the viability is 2.55% (active).
The result for `CC(C)c1ccc(-c2noc(C3CCCN(S(C)(=O)=O)C3)n2)cc1` (stereo not drawn) reads 82.4%.
In the case of `Cc1ccc(NC(=O)CCN2CCc3ccccc3C2)cc1` it was 103%; in that of `O=C1CSC2=NCN(c3ccccc3)CN12`, 93.5%; in that of `CC(C)CC[n+]1ccn(C2=C([O-])c3ccccc3C(=O)/C2=N\S(=O)(=O)c2ccccc2)c1`, 20.6% (active).
In the case of `CCc1nnc(NC(=O)CSc2nc3ccccc3c(=O)n2CCCOC)s1` it was 90.7%; in that of `c1ccc(-n2nc3ccccc3n2)cc1`, 94.1%; in that of `COC(=O)C(C(=O)Nc1cccc(C)n1)C1CCCCCC1` (stereo not drawn), 88.7%.
Turning to `CC1CCC(N2CC(=O)N(Cc3ccc4c(c3)OCO4)C(c3ccc(F)cc3)C2=O)CC1` (stereo not drawn), the viability is 104%.
The result for `Cc1ccc(C2(C(F)(F)F)N=C3Sc4cc(C)cc(C)c4N3C(=O)N2)cc1` (stereo not drawn) reads 21.8% (active); that for `CC(Oc1ccc(Cl)cc1)c1ccnn1S(C)(=O)=O` (stereo not drawn), 73.7%.
The result for `Cc1cc(-n2nc(C)cc2C)n2nc(C)c(-c3ccccc3)c2n1` reads 106%.
As for `CCN(CC)C(=O)CSc1ncnc2c1cnn2-c1ccccc1`, the viability was 123%.
In the case of `CCC1(C)Cc2c(sc3[nH]c(=S)n(Cc4ccccc4)c(=O)c23)CO1` (stereo not drawn) it was 7% (active).
In the case of `COC(=O)c1ccc(CSc2nnc(NC(C)C)s2)cc1` it was 96.9%.
In the case of `CC(=O)Nc1ccc(NC(=O)CSCc2cnn(-c3ccccc3)c2-n2cccc2)cc1` it was 89.5%.
Take `Cc1cc(N2CCN(S(=O)(=O)c3ccc(C)c(C)c3)CC2)c2ccccc2n1`: the viability is 81.6%.
Regarding `CC(C)c1cc(C(=O)O)n[nH]1`, the viability is 90.3%.
Regarding `COc1ccccc1/C=C/C1=NC(=C\N(C)C)/C(=O)O1`, the viability is 90.8%.
`O=C(Cc1cccc2ccccc12)Nc1ccc2oc(-c3ccccc3)nc2c1`: the viability is 49.6%.
Take `CC(=O)Oc1cc2c(C(=O)NCCN3CCOCC3)c(C)oc2c2ccccc12`: the viability is 4.78% (active).
The result for `Brc1ccc(-c2nnc(-c3ccccc3)o2)o1` reads 90.9%.
In the case of `O=C(O)CSCC(=O)Nc1cccc(C(F)(F)F)c1` it was 89.5%.
As for `CCOC(=O)c1cnc(SCc2nc(N)nc(Nc3ccc(OC)cc3)n2)nc1N`, the viability was 111%.
The result for `CCn1c(CNC(=O)c2ccccc2)nnc1SCC(=O)N1CCN(c2ccccc2)CC1` reads 98.7%.
`CN1CCN(CC(=O)Nc2sc3c(c2C#N)CCC(C(C)(C)C)C3)CC1` (stereo not drawn): the viability is 2.13% (active).
Take `Cc1ccc(OCC(=O)N/N=C\c2ccco2)c(C)c1`: the viability is 93%.
The result for `C=CCn1c(N)cc(=O)nc1SCC(=O)Nc1cccc2ccccc12` reads 103%.
Turning to `Cc1ccc(S(=O)(=O)NCCSC(C)(C)C)cc1`, the viability was 103%.
On to `O=C1c2ccccc2C(=O)N1CCCc1nc(-c2ccccc2)no1`, for which the viability is 111%.
Consider `CCn1nnnc1SCC(=O)c1ccc(C)cc1C`, for which the viability was 92.1%.
As to `CN(Cc1ccccc1)C(=O)COc1ccccc1`, the viability was 98.7%.
For `Cc1ccc2oc(=O)c3cnn(CC(=O)N(Cc4ccco4)C4CCCCC4)c3c2c1`, the viability was 84%.
`OC(COc1ccc2c(c1)CCC2)CN1CCN(c2cccc(Cl)c2)CC1` (stereo not drawn): the viability is 83.9%.
On to `Cc1nnc(SC(C)C(=O)Nc2ccc(S(=O)(=O)NC3CCCCC3)cc2)s1` (stereo not drawn), for which the viability was 104%.
In the case of `COc1ccc(-n2nnnc2SCc2nc(N)nc(N3CCOCC3)n2)cc1`, the viability was 96.3%.
The result for `CCN1CCN(C(c2cccnc2)c2cc(Cl)c3cccnc3c2O)CC1` (stereo not drawn) reads 74.6%.
As to `COc1ccc(-c2n[nH]c(C)c2-c2ccc(OC)c(OC)c2)c(O)c1`, the viability is 48.7%.
`OC(CN=c1sc2ccccc2n1CC(O)COc1ccccc1)COc1ccccc1` (stereo not drawn): the viability was 28.9% (active).
On to `O=c1c2ccccc2nc(N/N=C/c2ccccc2)n1O`, for which the viability was 101%.
In the case of `CC(C)Cn1c(N)c(C(=O)NCc2cccs2)c2nc3ccccc3nc21` it was 3.01% (active).
The result for `CC(C)Cc1nc(N2CCOCC2)c(C#N)c2c1CCC2` reads 103%.
The result for `O=C(C(NS(=O)(=O)c1cccc2nsnc12)c1ccccc1)N1CCN(c2ccccc2)CC1` (stereo not drawn) reads 101%; that for `COc1cc2c(cc1OC)C(C(C)C)=NC(C)(C)C2`, 90.5%.
Take `COc1ccc(N2CCN(Cc3ccc(Br)s3)CC2)cc1`: the viability is 108%.
For the compound `Cc1c(C=O)c2ccccn2c1C(=O)c1ccncc1`, the viability was 97%.
Take `CCOC(=O)c1cc2c(ccn2C)n1CC(=O)N1CCC(C)CC1`: the viability is 93.4%.
In the case of `CCOC(=O)c1ccc(N2C(=O)CC(N(C)Cc3ccccc3)C2=O)cc1` (stereo not drawn) it was 92.5%; in that of `COc1ccc(-c2cc3nc(C)c(CCC(=O)NC(C)CCc4ccco4)c(C)n3n2)c(OC)c1` (stereo not drawn), 88.3%; in that of `COc1cccc(NC(=O)Cc2ccc(C)cc2)c1`, 95.9%.
For `COc1ccccc1N1CCN(C(=O)CN(Cc2ccc(Cl)cc2)S(C)(=O)=O)CC1`, the viability was 109%.
Consider `CC1(C)NC(=O)N(CCCCSc2ccc(Cl)cc2)C1=O`, for which the viability is 97.1%.
In the case of `O=C(NC1CCCCC1)c1ccc(CNc2c(N3CCOCC3)c(=O)c2=O)cc1` it was 105%; in that of `Cc1cc(N)n2nc(-c3ccc(C(C)(C)C)cc3)cc2n1`, 24.9% (active); in that of `CCOc1ccc(S(=O)(=O)Nc2ccc(S(=O)(=O)Nc3cc(OC)ccc3OC)cc2)cc1`, 95.7%.
In the case of `Cc1[nH]n(-c2cccc(Cl)c2)c(=O)c1-c1ccc(Cl)cc1` it was 63.2%.
The result for `CCNS(=O)(=O)c1ccc(NC(=O)Nc2cccc(OC)c2)cc1` reads 72.2%; that for `CCSc1nnc(NC(=O)Cc2ccccc2OC)s1`, 93.5%.
Turning to `Clc1ccc(COn2c(-c3ccc(Cl)cc3Cl)nc3ncccc32)cc1`, the viability is 86%.
As for `C1=C(CCNc2ncnc3c2cnn3-c2ccccc2)CCCC1`, the viability is 94.9%.
In the case of `CCCN(Cc1cc2cccc(C)c2[nH]c1=O)S(C)(=O)=O` it was 95.8%; in that of `Cc1sc2nc(SCC(N)=O)n(C)c(=O)c2c1C`, 98.6%; in that of `Cc1ccc(-c2csc(SCC(=O)Nc3cc(C)on3)n2)cc1`, 100%.
Take `COc1ccc(-c2nnc(SCC(=O)c3ccco3)n2-c2ccccc2)cc1`: the viability is 92.6%.
